Hit rate of the full screen: of about 65,000 compounds, about 3,600 (5.5%) were called active.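 How the source made its calls: active means at 10 µM, mean starting fluorescence two-fold or more over control wells; inactive means the rest.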 Only a selection was taken, and actives are over-represented in it overall.

We go through 22 compounds from PubChem BioAssay AID709 (SRMLSC, 2007).

The test can be described thus: intrinsic fluorescence of library compounds, ex339/em460 – biochemical, MLSMR library, data from DPM-DC assay, artefact control, profiling panel (AID 709).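 Further: signal is the first read of a kinetic run.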 The conditions noted are these: compound autofluorescence, ex339/em460 nm, NADH buffer; at 10 µM; stronger effect = higher value; 1 = no-compound wells, NADH background.
As for `CCCCC(=O)Nc1cc(C)c2c(=O)oc3ccccc3c2n1`, the fluorescence fold increase is 1.19 (inactive).

With `CC(C)(C)n1nnc(CCc2nnn(C(C)(C)C)n2)n1`, the fluorescence fold increase was 1.09 (inactive).

`COc1cccc(-n2cc3c(c2-c2ccccc2)c(=O)n(C)c(=O)n3C)c1`: the fluorescence fold increase was 2.35 (active).

On to `CC(C)CNC(=O)C1CCCN(S(=O)(=O)c2ccc(-n3cnnn3)cc2)C1` (configuration not stated), for which the fluorescence fold increase was 1.07 (inactive).

With `CCOC(=O)c1cc(-c2ccc(Cl)s2)nc2c1c(C)nn2C`, the fluorescence fold increase was 3.19 (active).

Consider `CC(=O)NC(Cc1ccc(F)cc1)C(=O)O` (configuration not stated), for which the fluorescence fold increase is 1.02 (inactive).

Take `O=C(NC1CCCC1)c1ccc(Br)s1`: the fluorescence fold increase is 1.08 (inactive).

Consider `CCC(=O)Oc1cccc(C(=O)Nc2ccc(-c3nnc(-c4ccco4)o3)cc2)c1`, for which the fluorescence fold increase is 1.53 (inactive).

`Cc1nc2ccccc2cc1O`: the fluorescence fold increase was 2.48 (active).

Take `Cc1ccc(C(=O)NCC2CCCO2)o1` (configuration not stated): the fluorescence fold increase was 1.14 (inactive).

With `C=CCn1c2ccccc2c2nnc(SC(CC)C(=O)Nc3nc(C)c(C(=O)OCC)s3)nc21` (configuration not stated), the fluorescence fold increase is 1.22 (inactive).

For `Cc1ccc(C(CC(=O)O)Nc2nc(N3CCCCC3)nc(N3CCCCC3)n2)cc1` (configuration not stated), the fluorescence fold increase was 1.14 (inactive).

Turning to `CCOC(=O)N1CCN(C(=O)CNC(=O)Cc2ccc(Cl)cc2)CC1`, the fluorescence fold increase is 1.08 (inactive).

Regarding `COC(=O)c1ccc2c(c1)S(=O)(=O)NC(=NCCCN1CCOCC1)S2`, the fluorescence fold increase is 1.06 (inactive).

In the case of `Cc1nc2ccccc2c(=O)n1CCCn1ccnc1`, the fluorescence fold increase is 1.18 (inactive).

Consider `O=S(=O)(Nc1ccc2nc(-c3ccco3)[nH]c2c1)c1ccccc1`, for which the fluorescence fold increase is 2.12 (active).

For the compound `Cn1c(-c2ccco2)nc2cc3ccccc3cc21`, the fluorescence fold increase is 4.72 (active).

For the compound `CCCNc1ncnc2sc(C)c(C)c12`, the fluorescence fold increase is 1.15 (inactive).

Take `COc1ccc(OC)c2sc(NC(=O)C3COc4ccccc4O3)nc12` (configuration not stated): the fluorescence fold increase was 1.19 (inactive).

In the case of `CCN(CC)Cc1c(C(=O)OC)nnn1-c1nonc1N`, the fluorescence fold increase was 1.05 (inactive).

In the case of `CCn1ncc(C2=NOC(C(=O)N3CCN(c4ccccc4)CC3)C2)c1C` (configuration not stated), the fluorescence fold increase was 1.14 (inactive).

As to `Cc1cccn2c(=O)c3cc(C#N)c(=O)n(CCCN4CCOCC4)c3nc12`, the fluorescence fold increase is 3.03 (active).
